RGS7-Gao reg: human RGS7-Galphao interaction regulation | Multiplexed bead flow cytometry, RGS7-Galphao binding; actives lie on both sides | binding response (% of control), % at 10 µM | 220,000 compounds, 0.35% hits; in the data active means binding response below about 49% or above about 150%; inconclusive means no clear call, values can overlap the other calls; inactive means in between;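 further: fluorescent Galphao held in activated GDP-AlF4 state binding bead-coupled RGS7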
Target sequence (P09471 whole entry, looked up): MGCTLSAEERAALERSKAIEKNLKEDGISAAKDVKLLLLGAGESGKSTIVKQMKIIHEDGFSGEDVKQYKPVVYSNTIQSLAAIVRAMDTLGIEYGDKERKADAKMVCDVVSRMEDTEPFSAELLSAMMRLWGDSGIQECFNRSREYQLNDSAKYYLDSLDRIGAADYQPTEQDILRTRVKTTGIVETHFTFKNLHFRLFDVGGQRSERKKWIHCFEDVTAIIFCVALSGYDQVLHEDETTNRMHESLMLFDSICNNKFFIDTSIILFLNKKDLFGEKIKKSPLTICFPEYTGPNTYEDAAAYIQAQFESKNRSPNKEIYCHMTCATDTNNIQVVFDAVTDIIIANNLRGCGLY
RGS16-Gao: regulators of human RGS16-Galphao interaction; binding response (% of control), % at 10 µM; 220,000 compounds, 0.38% hits; O15492+P09471; bead-based flow cytometry RGS16-Galphao binding, fluorescence; actives lie on both sides;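 further: Galphao activated by GDP with aluminum fluoride before binding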
GSH fluor: compound fluoresces at 488/530 nm on GSH beads | AID 1776 | 190,000 compounds, 0.25% hits | fluorescence (KMESF) at 10 µM | GSH beads flow cytometry, compound fluorescence 488/530 nm; hits give high values; in the data active means fluorescence above about 89;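 further: glutathione beads carrying GST-tagged Bcl family fusion proteins plus one bare bead set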
RGS8-Gao: human RGS8-Galphao interaction regulation; P09471; multiplexed bead flow cytometry, RGS8-Galphao binding; actives lie on both sides; response (percent of control binding), % at 10 µM; 220,000 compounds, 0.34% hits; AID 1423; in the data active means response below about 60% or above about 140%; inactive means in between;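 further: Galphao activated as the GDP aluminium fluoride complex binding bead-coupled RGS8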
RGS4-Gao reg: modulates binding of RGS4 to human Galphao. Multiplexed bead flow cytometry; actives lie on both sides. binding response (% of control), % at 10 µM. 220,000 compounds, 0.33% hits. AID 1415; in the data active means binding response below about 49% or above about 150%; inactive means in between;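 further: fluorescent Galphao activated with aluminum fluoride binding bead-coupled RGS4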
Avidin bead fluor: compound fluoresces at 488/530 nm on avidin beads | fluorescence (KMESF) at 10 µM | AID 1775 | compound fluorescence 488/530 nm, flow cytometry; hits give high values | 220,000 compounds, 0.38% hits; in the data active means fluorescence above about 47
RGS4-Gao HTS: modulates binding between human RGS4 and Galphao. 1,600 compounds, 99% hits. AID 1504. shares compounds with RGS16-Gao. RGS4–Galpha-o binding response, % at 10 µM. multiplexed bead flow cytometry, RGS–Galpha-o binding;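 further: fluorescently labeled Galpha-o bound to GDP with aluminium fluoride binding biotinylated RGS beads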
Target sequence (P09471 whole entry, looked up): as above
Target sequence (P49798 whole entry, looked up): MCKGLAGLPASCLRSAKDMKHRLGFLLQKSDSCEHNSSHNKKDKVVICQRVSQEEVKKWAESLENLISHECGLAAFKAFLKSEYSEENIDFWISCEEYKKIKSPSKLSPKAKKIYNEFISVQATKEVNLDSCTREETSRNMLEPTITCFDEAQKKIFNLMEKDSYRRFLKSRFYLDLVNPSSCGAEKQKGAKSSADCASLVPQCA
Avidin counter: biotin-avidin bead binding disruption counter-screen. shares compounds with RGS16-Gao. streptavidin beads, fluorescein-biotin binding, flow cytometry. inhibition, % at 10 µM. 1,700 tested, under 10 active;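 active means inhibition above 50%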;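 further: median green fluorescence of gated singlet beads compared with DMSO control wells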
RGS8-Gao single: confirmation of regulators of human RGS8-Galphao interaction. 1,700 compounds, 3% hits. shares compounds with RGS16-Gao. binding response (% of control), % at 10 µM. bead-based flow cytometry RGS8-Galphao binding, fluorescence; actives lie on both sides. AID 1836; in the data active means binding response below about 72% or above about 130%; inactive means in between;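 further: Galphao activated as GDP AlF4 complex before binding bead RGS8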
RGS7-Gao confirm: RGS7-Galphao interaction regulation, single point confirmation. shares compounds with RGS16-Gao. bead-based flow cytometry RGS7-Galphao binding; actives lie on both sides. response (percent of control binding), % at 10 µM. 1,700 compounds, 7.8% hits; in the data active means response below about 75% or above about 130%; inactive means in between;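 further: fluorescent Galphao activated with GDP and aluminum fluoride binding bead-coupled RGS7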
RGS16-Gao single: RGS16-Galphao interaction regulation, single point confirmation. bead-based flow cytometry, RGS16-Galphao binding; actives lie on both sides. 1,700 compounds, 4% hits. response (% of control binding), % at 10 µM. shares compounds with RGS16-Gao; in the data active means response below about 74% or above about 130%; inactive means in between;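 further: Galphao activated as the GDP aluminium fluoride complex binding bead-coupled RGS16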
RGS4-Gao single: RGS4-Galphao interaction regulation, single point confirmation; shares compounds with RGS16-Gao; RGS4-Galphao binding, multiplexed bead flow cytometry; actives lie on both sides; binding response (% of control), % at 10 µM; 1,700 compounds, 4% hits; in the data active means binding response below about 74% or above about 130%; inactive means in between
RGS19-Gao conf: confirmation of regulators of human RGS19-Galphao interaction; 1,700 compounds, 5% hits; shares compounds with RGS16-Gao; response (percent of control binding), % at 10 µM; bead-based flow cytometry RGS19-Galphao binding; actives lie on both sides; in the data active means response below about 50% or above about 160%; inactive means in between
Large screens that a line does not name were inactive (follow-up assays come after a bar, where shown); [ ] = dose if it differs, or a comment. Sampled rows, rich in hits. Any-hit rate of the full collection: about 1.2%. Unless noted, how the calls were made is not given here.

Cc1onc(-c2ccccc2Cl)c1C(=O)N1CCCc2ccccc21	none
Cc1ccc(/C=N/NC(=O)c2ccc3nc[nH]c3c2)o1	RGS7-Gao reg inconclusive, RGS4-Gao reg 156[activator], Avidin bead fluor 128 (no result: GSH fluor) | Avidin counter inactive | RGS8-Gao single inactive | RGS7-Gao confirm inactive | RGS16-Gao single inactive | RGS4-Gao single inactive | RGS19-Gao conf inactive
COc1ccc(C2=CC(=O)C=CC2=O)cc1	RGS7-Gao reg inconclusive (no result: GSH fluor) | Avidin counter inactive | RGS8-Gao single 53 | RGS7-Gao confirm inactive | RGS16-Gao single 15 | RGS4-Gao single inactive | RGS19-Gao conf 32
C/C(=N/NC(=O)Cc1cccn1C)c1ccccc1	RGS7-Gao reg 46, RGS8-Gao 47 | RGS4-Gao HTS 71 | Avidin counter inactive | RGS8-Gao single inactive | RGS7-Gao confirm inactive | RGS16-Gao single inactive | RGS4-Gao single inactive | RGS19-Gao conf inactive
COc1ccc(S(=O)(=O)NNC(N)=S)cc1	RGS7-Gao reg inconclusive
C=CCN1C(=O)C2(NC(=O)c3ccccc3N2)c2ccccc21 (stereo not given)	RGS7-Gao reg 270[activator], Avidin bead fluor 164 | RGS4-Gao HTS 123 | Avidin counter inactive | RGS8-Gao single inactive | RGS7-Gao confirm inactive | RGS16-Gao single inactive | RGS4-Gao single inactive | RGS19-Gao conf inactive
Cn1ncc(C(N)=O)c1NC(=S)NC(=O)c1ccc(Br)o1	RGS7-Gao reg inconclusive
CC(C)CC(=O)Nc1cccc(C(C)O)c1 (stereo not given)	RGS7-Gao reg 203[activator], Avidin bead fluor 173 | RGS4-Gao HTS 115 | Avidin counter inactive | RGS8-Gao single inactive | RGS7-Gao confirm inactive | RGS16-Gao single inactive | RGS4-Gao single inactive | RGS19-Gao conf inactive
COC(=O)c1ccc(N2C(=O)Nc3ccccc3N2O)cc1	none
COCCCn1c(=N)c(C(=O)NCC2CCCO2)cc2c(=O)n3ccccc3nc21 (stereo not given)	none
c1ccc(C2CCC(N3CCNCC3)CC2)cc1 (stereo not given)	RGS16-Gao 250.0[activator], RGS8-Gao 140.6[activator] | RGS4-Gao HTS 120.0 | Avidin counter inactive | RGS8-Gao single inactive | RGS7-Gao confirm inactive | RGS16-Gao single inactive | RGS4-Gao single inactive | RGS19-Gao conf inactive
NC(=O)c1ccc(NC(=O)CN2CCN(c3ccc(Cl)cc3)CC2)cc1	RGS7-Gao reg 34, RGS8-Gao 36, RGS4-Gao reg 38 | Avidin counter inactive | RGS8-Gao single inactive | RGS7-Gao confirm inactive | RGS16-Gao single inactive | RGS4-Gao single inactive | RGS19-Gao conf inactive
O=[N+]([O-])c1ccc2c(c1)N([O-])C1(CCCCC1)[N+]2=O	RGS7-Gao reg inconclusive, RGS8-Gao 35.0 (no result: GSH fluor) | RGS4-Gao HTS 90.5
CCCc1nc(SCC(=O)Nc2nnc(SCC)s2)c2c(=O)n(C)c(=O)n(C)c2n1	RGS7-Gao reg 44, RGS8-Gao 59 | RGS4-Gao HTS 54
CCOC(=O)CNNC(=O)Nc1ccc(Cl)c(Cl)c1	RGS16-Gao 326[activator], RGS8-Gao 153[activator] | RGS4-Gao HTS 123 | Avidin counter inactive | RGS8-Gao single inactive | RGS7-Gao confirm inactive | RGS16-Gao single inactive | RGS4-Gao single inactive | RGS19-Gao conf inactive
O=C(Oc1ccc(Br)cc1)c1cncc(Br)c1	RGS7-Gao reg 159[activator], RGS4-Gao reg 171[activator], Avidin bead fluor 89 | Avidin counter inactive | RGS8-Gao single inactive | RGS7-Gao confirm inactive | RGS16-Gao single inactive | RGS4-Gao single inactive | RGS19-Gao conf inactive
O=c1c2ccccc2nnn1CSc1ccccc1	none
O=C(OCc1nnc(-c2ccccc2)o1)c1cc(Cl)ccc1[N+](=O)[O-]	RGS7-Gao reg inconclusive
O=C(NCCc1c[nH]c2ccccc12)C(=O)NCC1OCCCN1S(=O)(=O)c1cc(F)ccc1F (stereo not given)	none
CC(=O)c1ccc(S(=O)(=O)N2Cc3ccccc3CC2C(=O)O)cc1 (stereo not given)	RGS7-Gao reg inconclusive (no result: GSH fluor)
Cc1nc(SCc2nc3ccccc3[nH]2)c2oc3ccccc3c2n1	RGS7-Gao reg 167[activator], Avidin bead fluor 133 | RGS4-Gao HTS 128
COc1ccc(NC(=O)C2CC(=O)OC2c2ccccc2)cc1 (stereo not given)	RGS16-Gao 24 | RGS4-Gao HTS 96 | Avidin counter inactive | RGS8-Gao single inactive | RGS7-Gao confirm inactive | RGS16-Gao single inactive | RGS4-Gao single inactive | RGS19-Gao conf inactive
CC(=O)NC(NC(=S)Nc1ccc(N=Nc2ccccc2)cc1)C(Cl)(Cl)Cl (stereo not given)	none
O=C(NC(=S)NCC1CCCO1)c1ccccc1[N+](=O)[O-] (stereo not given)	none
Cc1c(Br)c(=O)oc2c(Br)c(O)c(O)cc12	RGS16-Gao 16, RGS8-Gao 42 | RGS4-Gao HTS 52 | Avidin counter inactive | RGS8-Gao single inactive | RGS7-Gao confirm inactive | RGS16-Gao single inactive | RGS4-Gao single inactive | RGS19-Gao conf inactive
Cc1cc(=O)oc2cc(Oc3ccc([N+](=O)[O-])cc3[N+](=O)[O-])ccc12	RGS16-Gao 25 | RGS4-Gao HTS 93 | Avidin counter inactive | RGS8-Gao single inactive | RGS7-Gao confirm inactive | RGS16-Gao single inactive | RGS4-Gao single inactive | RGS19-Gao conf inactive
CC(CNCC1CCCO1)COc1cccc2ccccc12 (stereo not given)	RGS8-Gao 176[activator] | RGS4-Gao HTS 117 | Avidin counter inactive | RGS8-Gao single inactive | RGS7-Gao confirm inactive | RGS16-Gao single inactive | RGS4-Gao single inactive | RGS19-Gao conf inactive
CCN(CC)c1ccc(/C=C(/C#N)c2nc3ccccc3[nH]2)c(OC(C)C)c1	none

Screening results from PubChem BioAssay.
